From PubChem
ELG1 genotoxic – induces genotoxicity in HEK293T cells with luciferase-tagged ELG1; HEK293T ELG1-luciferase reporter, luminescence, 16 h; Potency, µM (series often up to 46 µM), most hits filed as activators; actives 1.3% (n = 330,000); AID 504466; also: nearly all actives have a fitted effect of over 60% in size
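HEK293T cells expressing luciferase-tagged ELG1 were treated with compound or DMSO for 16 hr at 37°C. Luciferase activity was then read after 30 min with ONE-Glo at room temperature; rising signal flags genetic stress.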
Rab9 prom act – activators of Rab9 promoter | Huh7 Rab9 promoter-luciferase reporter, luminescence, 24 h | Potency, µM (series often up to 9.22 µM), actives largely listed as activators | actives 2.8% (n = 320,000) | AID 485297; also: nearly all actives have a fitted effect of over 60% in size
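Huh7 cells stably carrying a Rab9 promoter-luciferase reporter, 1500 cells per well in OP-MEM I with 10% FBS, treated with compound 24 hours at 37C. Luciferase activity read by luminescence after 10 minutes with Amplite reagent.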
SMN2 splice enh – increases expression of the SMN2 splice variant | AID 1458 | actives 2.8% (n = 210,000) | Potency, µM (top dose mostly 46.1 µM), usual class: activators | HEK293 SMN2-luciferase splicing reporter, luminescence, 30-36 h; also: nearly all actives have a fitted effect of over 55% in size
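qHTS luciferase splicing reporter: luminescence rises when SMN2 exon 7 is included in transfected HEK293 cells. Compound exposure lasted 30-36 h at 37C, with 4.5 mM final sodium butyrate as control, followed by a ONE-Glo read.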
NPC1 prom act – activates the NPC1 promoter. actives 2.4% (n = 320,000). Potency, µM (titrated, usually from 9.22 µM), most hits filed as activators. AID 485313. Huh7 NPC1 promoter luciferase reporter, 24 h; also: nearly all actives have a fitted effect of over 60% in size
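Huh7 cells stably carrying NPC1 promoter–luciferase, plated in Opti-MEM with 10% FBS for 2 h, were exposed to compound in DMSO for 24 h at 37 °C; luciferase reagent was added for 10 min and luminescence read.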
Luc counter – counter-screen: inhibitors of Kinase-Glo firefly luciferase. Q27757. Kinase-Glo luciferase, ATP luminescence, 8 min. Potency, µM (doses to about 38.3 µM), actives largely listed as inhibitors. actives 0.28% (n = 200,000); also: nearly all actives have a fitted effect of over 60% in size
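Kinase-Glo luciferase light output from ATP and luciferin was measured with 10 uM ATP, within the enzyme's linear range. Buffer: 50 mM imidazole pH 7.2, 50 mM KCl, 7 mM MgCl2, 0.01% Tween 20, 0.05% BSA; luminescence read after 8 min at ambient temperature.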
FLuc modulator – counter-screen for miR-21 project: firefly luciferase inhibitors or activators | actives 6.9% (n = 360,000) | P08659 | Potency, µM (titrated, usually from 57.5 µM), hits mostly inhibitors | purified FLuc, Km substrates, luminescence inhibition; also: nearly all actives have a fitted effect of over 55% in size
Target sequence (P08659 whole entry, looked up): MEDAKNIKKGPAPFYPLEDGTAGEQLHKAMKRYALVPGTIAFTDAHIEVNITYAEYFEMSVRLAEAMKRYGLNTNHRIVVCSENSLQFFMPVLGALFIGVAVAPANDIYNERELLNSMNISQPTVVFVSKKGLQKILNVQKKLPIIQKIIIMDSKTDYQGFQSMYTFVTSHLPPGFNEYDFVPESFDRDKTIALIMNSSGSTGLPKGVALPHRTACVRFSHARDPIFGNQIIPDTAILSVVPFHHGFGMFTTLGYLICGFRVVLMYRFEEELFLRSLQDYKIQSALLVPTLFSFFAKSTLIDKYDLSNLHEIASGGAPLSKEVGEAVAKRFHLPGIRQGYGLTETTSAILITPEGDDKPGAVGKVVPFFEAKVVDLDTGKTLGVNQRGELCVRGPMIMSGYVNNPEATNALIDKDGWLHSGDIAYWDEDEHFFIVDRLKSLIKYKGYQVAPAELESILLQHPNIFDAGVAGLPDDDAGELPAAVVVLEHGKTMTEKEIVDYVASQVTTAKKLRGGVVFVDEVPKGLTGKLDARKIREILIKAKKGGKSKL
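Purified P. pyralis luciferase, 10 nM final, with Km-level 10 uM D-luciferin and 10 uM ATP in 50 mM Tris acetate pH 7.5, 10 mM Mg acetate, 0.01% Tween-20, 0.05% BSA; 6-point qHTS titration about 60 µM downward; luminescence read.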
Large screens that a line does not name were inactive. Shown are actives, neighbours in structure and some others; about 7.5% of the full set was active somewhere. Calls follow the shape of the dose curve; as a rule, active = well fitted curve in the direction sought with a large enough effect; inconclusive = small, poorly fitted or top-dose-only effect, or another doubt; inactive = no such curve, though single readings can be large; an effect the other way counts as inactive or inconclusive.

O=C(Cn1ncc2ccsc2c1=O)N1CCN(c2ccccc2F)CC1	none (no result: ELG1 genotoxic, Rab9 prom act, NPC1 prom act, Luc counter)
Cc1ccc(/C=N/NC(=O)c2nnn(-c3nonc3N)c2-c2cccs2)cc1	FLuc modulator 9.5µM (no result: SMN2 splice enh, Luc counter)
Nc1cc(-c2ccccc2)nn1S(=O)(=O)c1ccc(Br)cc1	none
O=C(Nc1ccc(Br)cn1)c1ccc(Br)s1	ELG1 genotoxic inconclusive, Rab9 prom act 0.794µM, NPC1 prom act inconclusive, FLuc modulator 4.26µM (no result: SMN2 splice enh, Luc counter)
COc1cccc(NC(=O)C2CCCN(c3ncnc4onc(-c5ccc(F)cc5)c34)C2)c1 (configuration not stated)	none (no result: ELG1 genotoxic, Rab9 prom act, SMN2 splice enh, NPC1 prom act, Luc counter)
COc1ccc(COC(=O)C2=C(C)NC(=O)CC2c2cccc(Cl)c2Cl)cc1 (configuration not stated)	none (no result: ELG1 genotoxic, Rab9 prom act, NPC1 prom act, Luc counter)
Cc1ccc(CN2C(=NC(=O)CCC(=O)O)SC3CS(=O)(=O)CC32)cc1 (configuration not stated)	none (no result: SMN2 splice enh, Luc counter)
Cc1csc(Nc2ccc(C(=O)O)cc2)n1	FLuc modulator inconclusive (no result: SMN2 splice enh, Luc counter)
Cc1ccc2c(c1)c1c(c(=O)n(-c3ccccc3)c(=O)n1CC(=O)N1CCCC1)n2C	none (no result: ELG1 genotoxic, Rab9 prom act, SMN2 splice enh, NPC1 prom act, Luc counter)
S=C(Nc1ccc(-c2nc3ccccc3[nH]2)cc1)Nc1cccnc1	ELG1 genotoxic inconclusive, Rab9 prom act 1.4µM, NPC1 prom act inconclusive, FLuc modulator 13µM (no result: SMN2 splice enh, Luc counter)
O=C(COC(=O)c1ccc(Cl)nc1)c1ccc2c(c1)OCCO2	ELG1 genotoxic inconclusive, Rab9 prom act 1.6µM, NPC1 prom act 4µM, FLuc modulator 0.76µM
CCC(=O)N1CCc2cc(S(=O)(=O)CCC(=O)Nc3cc(Cl)ccc3OC)ccc21	none (no result: ELG1 genotoxic, Rab9 prom act, NPC1 prom act, Luc counter)
Cn1c(CSc2nc3ccccc3s2)nc2ccccc21	ELG1 genotoxic 13µM, Rab9 prom act inconclusive, SMN2 splice enh 16µM, NPC1 prom act inconclusive, FLuc modulator 11µM
CCCn1c(C)cc(C(=O)Cn2nnc3ccccc3c2=O)c1C	ELG1 genotoxic inconclusive, Rab9 prom act 0.89µM, SMN2 splice enh 13µM, NPC1 prom act 1µM, FLuc modulator 4.3µM
CC(NC(=O)c1cccc(NC(=O)c2nsc3ccccc23)c1)c1ccccc1 (configuration not stated)	FLuc modulator 3.8µM (no result: ELG1 genotoxic, Rab9 prom act, SMN2 splice enh, NPC1 prom act, Luc counter)
CCN(c1ccccc1)S(=O)(=O)c1nnc(NC(=O)c2ccccc2)s1	FLuc modulator 2.39µM (no result: ELG1 genotoxic, Rab9 prom act, SMN2 splice enh, NPC1 prom act, Luc counter)
C(=C\c1ccccc1)/C=N/N1CCN(c2ccccn2)CC1	ELG1 genotoxic 4.1µM, Rab9 prom act inconclusive, SMN2 splice enh inconclusive, NPC1 prom act inconclusive, FLuc modulator 12µM
CCOC(=O)c1c(C)c(-c2ccccc2)n(CC(=O)NCCc2ccc(C)cc2)c1C	none (no result: ELG1 genotoxic, Rab9 prom act, NPC1 prom act, Luc counter)
O=C(Oc1ccccc1Cl)c1cc(-c2ccc3c(c2)OCCO3)on1	FLuc modulator 2.7µM (no result: ELG1 genotoxic, Rab9 prom act, SMN2 splice enh, NPC1 prom act, Luc counter)
O=C(NC1CC1)c1sc2ccccc2c1Cl	ELG1 genotoxic inconclusive, Rab9 prom act inconclusive, NPC1 prom act inconclusive, FLuc modulator 15.1µM (no result: SMN2 splice enh, Luc counter)
CCOC(=O)c1c(C)oc2ncnc(N3CCN(c4cccc(Cl)c4)CC3)c12	none (no result: ELG1 genotoxic, Rab9 prom act, NPC1 prom act, Luc counter)
CCc1ccc(C(=O)Nc2cc(C)ccc2F)s1	SMN2 splice enh inconclusive, FLuc modulator 19µM
CC(=O)N1CCC(N(Cc2ccco2)C(=O)Nc2cccc(C)c2)CC1	none (no result: ELG1 genotoxic, Rab9 prom act, SMN2 splice enh, NPC1 prom act, Luc counter)
COc1ccccc1CCNC(=O)C(=O)NCC(c1cccnc1)N1CCN(c2ccccc2)CC1 (configuration not stated)	none (no result: ELG1 genotoxic, Rab9 prom act, SMN2 splice enh, NPC1 prom act, Luc counter)
O=C(O)CNC(=O)c1ccccc1	none (no result: SMN2 splice enh)
CN(c1ccccc1)S(=O)(=O)c1nnc(NC(=O)c2ccccc2)s1	FLuc modulator 0.19µM (no result: ELG1 genotoxic, Rab9 prom act, SMN2 splice enh, NPC1 prom act, Luc counter)
COc1cccc(-c2cn3c(n2)sc2cc(C(=O)NC4CCCCCC4)ccc23)c1	none (no result: ELG1 genotoxic, Rab9 prom act, SMN2 splice enh, NPC1 prom act, Luc counter)
O=C1N/C(=N/N=C/c2ccc(F)cc2)SC1c1ccccc1 (configuration not stated)	FLuc modulator 15.1µM (no result: SMN2 splice enh, Luc counter)
c1ccc(SCc2nc3ccccc3[nH]2)nc1	ELG1 genotoxic inconclusive, Rab9 prom act inconclusive, NPC1 prom act inconclusive, FLuc modulator 21µM
Cc1ccc2c(CC(=O)Nc3cccc(Cl)c3C)coc2c1	none (no result: ELG1 genotoxic, Rab9 prom act, NPC1 prom act, Luc counter)
COc1ccc(N2C(=S)NC3N2C(=S)NC3(C)c2ccccc2)cc1 (configuration not stated)	ELG1 genotoxic inconclusive, Rab9 prom act 4µM, SMN2 splice enh inconclusive, FLuc modulator inconclusive
On1c(-c2ccc(Cl)cc2)nc2ccccc21	Rab9 prom act inconclusive, NPC1 prom act inconclusive, Luc counter inconclusive, FLuc modulator 19µM
